Data: PubChem BioAssay (Tox21)
Values joined by “and” are separate entries in the source; they are usually repeats but may differ in a detail not shown here. Equal entries are not always repeated. Records with an inconclusive call do not appear. The source holds several records for some structures; these can differ, active in one and inactive in another. Active and inactive are the calls of the source. Unless noted, calls come from the whole dose curve; as a rule, active = well fitted curve in the direction sought with a large enough effect in the repeat runs; inconclusive = weak or mixed curves; inactive = no such curve, though single readings can be large; an effect the other way counts as inactive or inconclusive.

Experiments:
[1] = biological target: Progesterone receptor (Homo sapiens) (UniProt P06401); test: qHTS assay to identify small molecule antagonists of the progesterone receptor (PR) signaling pathway (AID 1346795; active = well fitted inhibition curve with a large enough effect in the signal ratio in the repeat runs, not every such curve was filed as active; the % refers to the signal ratio; note: potency is the fitted concentration of half-maximal effect)
Method in brief: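 Read-out is fluorescence from the LiveBLAzer B/G FRET substrate, cleaved by a UAS-controlled beta-lactamase in PR-UAS-bla HEK293T cells after 16 hr exposure to compound plus 1 nM promegestone (final), followed by 2 hr at room temperature.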

[2] = qHTS assay to identify small molecule antagonists of the progesterone receptor (PR) signaling pathway - cell viability counter screen (AID 1346798); note: nearly all actives have a fitted effect of over 50% in size; note: potency is the fitted concentration of half-maximal effect
Method in brief: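 HEK293T PR-UAS-bla, 2% charcoal-stripped FBS; 4 hr pre-plate; cpd + R5020, 16 h 37C; LiveBLAzer read first; then CellTiter-Glo 30 min RT, luminescence.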

[3] = qHTS assay to identify small molecule agonists of the progesterone receptor (PR) signaling pathway - cell viability counter screen (AID 1346799; calls by dose curve; note: nearly all actives have a fitted effect of over 45% in size; note: potency is the fitted concentration of half-maximal effect)
Method in brief: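 Luminescence from CellTiter-Glo, added after the beta-lactamase FRET read in the same wells, gave cytotoxicity in PR-UAS-bla HEK293T cells treated with compounds for 16 hr at 37C.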

[4] = qHTS assay to identify small molecule antagonists of the TGF-beta/Smad signaling pathway - cell viability counter screen (AID 1346824); note: nearly all actives have a fitted effect of over 50% in size
Method in brief: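 Cytotoxicity counter-screen run in the same wells as the beta-lactamase Smad reporter read: CellTiter-Glo luminescence after 30 min at room temperature. HEK 293T SBE-bla cells had 5 hr compound exposure at 37 C with TGF-beta1 (0.25 ng/mL stock).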

[5] = qHTS assay to identify small molecule agonists of the TGF-beta/Smad signaling pathway - cell viability counter screen (AID 1346829); note: nearly all actives have a fitted effect of over 45% in size; note: potency is the fitted concentration of half-maximal effect
Method in brief: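 Same-well cytotoxicity: CellTiter-Glo added after the 2 hr room-temperature beta-lactamase substrate step, luminescence measured 30 min later; cells had 5 hr of compound at 37 C.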

[6] = qHTS assay to identify small molecule agonists of the TGF-beta/Smad signaling pathway (AID 1346859; active = well fitted activation curve with a large enough effect in the signal ratio in the repeat runs, not every such curve was filed as active; the % refers to the signal ratio; note: series mostly up to about 77 µM)
Method in brief: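 SBE-bla HEK 293T, 4,000 cells/well, plated o/n; cpd in DMSO, 5 hr, 37 C/5% CO2; B/G FRET substrate 2 hr RT; ex 405, em 460/530 nm.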

[7] = biological target: Thyrotropin-releasing hormone receptor (Homo sapiens) (UniProt P34981); test: qHTS assay to identify small molecule antagonists of the thyrotropin-releasing hormone receptor (TRHR) signaling pathway (AID 1346877; active = well fitted inhibition curve with a large enough effect in the repeat runs, not every such curve was filed as active; note: series mostly up to about 51 µM)
Method in brief: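 Antagonist mode: after a 5 min room-temperature compound exposure, cells were stimulated with 1 nM (final) TRH. Dye-loaded TRHR-HEK293 cells were used, and calcium-dependent fluorescence was followed for 3 min, with 15-point titrations run in triplicate.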

[8] = Human pregnane X receptor (PXR) small molecule agonists, qHTS cell viability counter screen (AID 1346977); note: nearly all actives have a fitted effect of over 50% in size; note: potency is the fitted concentration of half-maximal effect
Method in brief: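 PXR-Luc HepG2, 2,000 cells/well, 5% charcoal-stripped FBS; 5hr settle; cpd 24hr, 37C/5% CO2; CellTiter-Fluor at 23hr, read 1hr later (fluorescence).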

[9] = biological target: Progesterone receptor (Homo sapiens) (UniProt P06401); test: qHTS assay to identify small molecule agonists of the progesterone receptor (PR) signaling pathway (AID 1346784; calls by dose curve; note: nearly all actives have a fitted effect of over 30% in size)
Method in brief: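 Beta-lactamase reporter read-out: after 16 hr compound treatment at 37C and a further 2 hr at room temperature with LiveBLAzer B/G FRET substrate, fluorescence was measured in PR-UAS-bla HEK 293T cells grown in 2% charcoal-stripped serum.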

[10] = biological target: Thyrotropin-releasing hormone receptor (Homo sapiens) (UniProt P34981); test: qHTS assay to identify small molecule agonists of the thyrotropin-releasing hormone receptor (TRHR) signaling pathway (AID 1346891; calls by dose curve; note: series mostly up to about 58 µM)
Method in brief: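 Intracellular calcium rise, read as fluorescence every second for 3 min, served as the agonist signal in dye-loaded HEK293 cells expressing TRHR; each compound ran at 15 concentrations in triplicate.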

Measured: Potency

Thyrotropin-releasing hormone receptor (Homo sapiens), sequence (P34981 whole entry, looked up): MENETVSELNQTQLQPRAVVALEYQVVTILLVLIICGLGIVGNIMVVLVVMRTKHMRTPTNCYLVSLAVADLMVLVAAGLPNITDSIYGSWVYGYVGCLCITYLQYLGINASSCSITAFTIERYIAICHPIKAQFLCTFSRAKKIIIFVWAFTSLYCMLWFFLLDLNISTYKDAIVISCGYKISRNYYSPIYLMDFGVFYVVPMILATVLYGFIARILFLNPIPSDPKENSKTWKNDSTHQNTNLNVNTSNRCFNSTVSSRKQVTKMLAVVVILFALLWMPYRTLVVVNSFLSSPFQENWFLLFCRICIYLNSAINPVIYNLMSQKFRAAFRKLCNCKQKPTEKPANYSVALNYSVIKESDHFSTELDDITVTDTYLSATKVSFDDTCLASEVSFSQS
Progesterone receptor (Homo sapiens), sequence (P06401 whole entry, looked up): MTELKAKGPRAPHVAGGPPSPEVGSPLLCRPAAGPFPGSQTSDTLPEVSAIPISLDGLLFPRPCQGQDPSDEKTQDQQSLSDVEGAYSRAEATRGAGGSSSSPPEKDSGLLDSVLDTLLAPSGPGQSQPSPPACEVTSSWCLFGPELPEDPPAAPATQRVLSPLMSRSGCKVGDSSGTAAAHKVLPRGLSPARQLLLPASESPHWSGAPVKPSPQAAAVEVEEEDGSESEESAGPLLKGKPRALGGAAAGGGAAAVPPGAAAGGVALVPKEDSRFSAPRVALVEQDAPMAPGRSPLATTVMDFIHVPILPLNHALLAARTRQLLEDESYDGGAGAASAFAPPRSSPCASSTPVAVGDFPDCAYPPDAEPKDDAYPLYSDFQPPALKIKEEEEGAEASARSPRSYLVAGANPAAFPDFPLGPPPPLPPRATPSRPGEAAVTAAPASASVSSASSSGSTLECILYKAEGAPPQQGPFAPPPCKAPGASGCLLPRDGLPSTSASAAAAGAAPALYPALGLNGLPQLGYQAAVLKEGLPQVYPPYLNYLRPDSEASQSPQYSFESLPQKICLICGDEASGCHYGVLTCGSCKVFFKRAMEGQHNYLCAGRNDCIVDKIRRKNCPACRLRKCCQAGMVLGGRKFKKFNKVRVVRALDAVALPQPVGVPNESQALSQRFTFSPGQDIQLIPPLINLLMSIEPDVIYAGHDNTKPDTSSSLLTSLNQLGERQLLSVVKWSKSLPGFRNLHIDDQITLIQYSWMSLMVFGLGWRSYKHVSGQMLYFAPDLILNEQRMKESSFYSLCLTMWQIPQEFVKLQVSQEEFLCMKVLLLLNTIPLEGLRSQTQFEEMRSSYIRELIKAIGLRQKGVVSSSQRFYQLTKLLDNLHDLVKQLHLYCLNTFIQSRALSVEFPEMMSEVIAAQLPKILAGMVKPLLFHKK

CN(CCCC(=O)c1cccnc1)N=O
not listed: [9] | [10]
inactive: all other assays above

CCCCOP(=O)(CCCC)OCCCC
not listed: [7] | [9] | [10]
inactive: all other assays above

CNC(C)Cc1ccc2c(c1)OCO2 (stereo unspecified)
active: [1] 75.1 µM | [2] 66.9 µM
inactive: [3] | [4] | [5] | [6] | [7]

O=C(O)C1C2CCC(O2)C1C(=O)O (stereo unspecified)
inactive: [9] | [4] | [5] | [6] | [7]

CCOc1cc(C(C)(C)C)ccc1C1COC(c2c(F)cccc2F)=N1 (stereo unspecified)
active: [1] 23.4 µM | [2] 37.1 µM
inactive: [5] | [6] | [7]

CC(=O)[O-].CC(=O)[O-].O.O.[Cd+2]
active: [1] 0.603 µM | [2] 19.1 µM | [3] 15.1 µM | [8] 8.51 µM
inactive: [5] | [6]

CC(c1ccc(O)cc1)c1ccc(O)cc1
inactive: [4] | [6] | [7] | [10] | [8]
active: [1] 6.86 µM

O=C1c2ccccc2C(=O)C1C(=O)C(c1ccccc1)c1ccc(Cl)cc1 (stereo unspecified)
inactive: [2] | [4] | [6]
active: [1] 19.3 µM | [8] 21.7 µM

N#C/C=C/c1ccccc1
not listed: [7] | [9] | [10]
inactive: all other assays above

Oc1c(Br)c(Br)c(Br)c(Br)c1Br
active: [1] 27.5 µM
inactive: [4] | [5] | [6]

CCC(C)(C)C(=O)OC1=C(c2ccc(Cl)cc2Cl)C(=O)OC12CCCCC2
not listed: [2] | [5] | [9]
inactive: all other assays above

CCOC(=O)CC(=O)CCl
not listed: [7] | [9] | [10]
inactive: all other assays above

CC(C)(C)c1cc([N+](=O)[O-])cc(C(C)(C)C)c1O
inactive: [5] | [7] | [10]
active: [1] 30.6 µM | [8] 5.45 µM

CC(C)CC(C)(c1ccc(O)cc1)c1ccc(O)cc1
inactive: [4] | [5] | [6] | [10]
active: [1] 6.11 µM | [8] 50.1 µM

COP(N)(=S)OC
not listed: [7] | [9] | [10]
inactive: all other assays above

CC(Cc1ccc(C(C)(C)C)cc1)CN1C[C@@H](C)O[C@@H](C)C1 (stereo partly specified)
inactive: [1] | [4] | [5] | [6] | [8]

Clc1ccc(C(Cl)(Cl)Cl)c(Cl)c1
active: [2] 48.9 µM
not listed: [3] | [9]
inactive: all other assays above

ClCc1ccccc1CCl
not listed: [5] | [9]
inactive: all other assays above

BrCC(Br)c1ccccc1 (stereo unspecified)
inactive: [1] | [2] | [3] | [4] | [6] | [8]

CC(C)(C)C(O)C(Oc1ccc(-c2ccccc2)cc1)n1cncn1 (stereo unspecified)
inactive: [4] | [6] | [7] | [10]
active: [1] 61.1 µM | [8] 61.1 µM

O=C(O)c1cc[c]([Hg][Cl])cc1
active: [1] 15.4 µM | [8] 68.6 µM
inactive: [4] | [5] | [7] | [10]

Nc1ccc(Cc2ccc(N)c(Cl)c2)cc1Cl
inactive: [4] | [5] | [6] | [7] | [10]
active: [1] 13.2 µM

Nc1ccccc1C(=O)OC/C=C/c1ccccc1
active: [1] 27.4 µM
not listed: [5] | [9]
inactive: all other assays above

CCCCCCCCc1ccc(O)cc1
inactive: [4] | [5] | [6]
active: [1] 20.4 µM | [8] 54.8 µM

S=C=Nc1cccc2ccccc12
active: [1] 67.9 µM | [8] 53.9 µM
inactive: [4] | [5] | [6] | [7]

Oc1cc(Cl)c(Cl)c(Cl)c1
inactive: [2] | [4] | [6] | [7] | [10]
active: [1] 13 µM | [8] 51.7 µM

O=C(NC(=O)c1c(F)cccc1F)Nc1cc(Cl)c(OC(F)(F)C(F)F)c(Cl)c1
not listed: [3] | [9] | [10]
inactive: all other assays above

Clc1ccc(C(c2ccc(Cl)cc2)C(Cl)(Cl)Cl)cc1
active: [1] 7.7 µM and 5.96 µM
55.3 µM (active) and inactive: [5]
inactive: [2] | [4] | [6] | [7] | [8]

O=c1[nH]c2ccccc2n1C1CCN(CCCC(c2ccc(F)cc2)c2ccc(F)cc2)CC1
inactive: [6]
active: [1] 26.6 µM | [2] 30.6 µM | [8] 21.7 µM and 26.6 µM
